Broadly, the AC50 is the concentration giving half of the maximal activity seen.

The target of experiment [1] is PGR (gene 5241) (UniProt P06401). The experiment is described as follows: TOX21_PR_BLA_Followup_Antagonist_ratio: Tox21 HEK293 Progesterone Receptor (PR) Antagonism Beta-lactamase Follow-Up Assay, Ratio (AID 2283934). The essentials: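 HEK293T PR-UAS-bla, 2% CS-FBS; 6 hr plating, then cpd + R5020 (1 nM final), 16 hr 37C/5% CO2. B/G FRET substrate 2 h RT. Ratio ch2/ch1 vs DMSO; CellTiter-Glo viability multiplexed, autofluorescence checked.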
PGR (gene 5241), sequence (P06401 whole entry, looked up): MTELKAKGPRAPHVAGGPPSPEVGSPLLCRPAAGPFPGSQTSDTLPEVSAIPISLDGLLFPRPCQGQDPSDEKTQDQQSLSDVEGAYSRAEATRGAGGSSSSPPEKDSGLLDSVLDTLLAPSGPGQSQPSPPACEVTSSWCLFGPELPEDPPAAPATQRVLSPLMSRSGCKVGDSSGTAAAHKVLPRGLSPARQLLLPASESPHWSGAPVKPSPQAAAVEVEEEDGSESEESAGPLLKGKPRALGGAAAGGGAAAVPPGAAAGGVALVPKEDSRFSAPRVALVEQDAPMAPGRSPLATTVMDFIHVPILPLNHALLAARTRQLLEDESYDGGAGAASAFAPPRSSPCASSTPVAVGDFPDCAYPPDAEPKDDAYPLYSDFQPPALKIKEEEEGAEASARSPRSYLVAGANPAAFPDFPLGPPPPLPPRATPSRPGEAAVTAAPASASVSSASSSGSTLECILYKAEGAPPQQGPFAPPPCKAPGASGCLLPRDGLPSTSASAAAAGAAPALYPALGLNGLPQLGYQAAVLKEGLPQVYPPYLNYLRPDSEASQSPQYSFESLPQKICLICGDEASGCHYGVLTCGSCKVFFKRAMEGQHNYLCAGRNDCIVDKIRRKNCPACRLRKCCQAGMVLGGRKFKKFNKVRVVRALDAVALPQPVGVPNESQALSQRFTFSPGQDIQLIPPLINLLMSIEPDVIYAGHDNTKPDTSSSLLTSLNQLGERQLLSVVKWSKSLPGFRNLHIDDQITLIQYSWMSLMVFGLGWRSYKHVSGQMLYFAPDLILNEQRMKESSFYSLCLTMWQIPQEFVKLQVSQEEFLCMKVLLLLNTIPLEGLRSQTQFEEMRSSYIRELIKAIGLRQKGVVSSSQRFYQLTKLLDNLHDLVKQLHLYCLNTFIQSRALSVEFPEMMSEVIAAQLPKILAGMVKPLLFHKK

Experiment [2] can be described thus: TOX21_PR_BLA_Followup_Agonist_viability: Viability Assessment in the Tox21 HEK293 Progesterone Receptor (PR) Agonism Beta-lactamase Follow-Up Assay (AID 2283935).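 Also: cells exposed to compound for 16 hr at 37 °C; signal loss means lower viability so actives are cytotoxic.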 The essentials: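 HEK293T PR-UAS-bla, 3,000 cells/well, 2% CS-FBS; 6 hr pre-incubation; cpd in DMSO, 16 hr 37C; LiveBLAzer 2 hr RT, then CellTiter-Glo 30 min RT, luminescence. Decrease = lost viability.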

The nature of experiment [3]: TOX21_PR_BLA_Followup_Antagonist_viability: Viability Assessment in the Tox21 HEK293 Progesterone Receptor (PR) Antagonism Beta-lactamase Follow-Up Assay (AID 2283936).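 Also: hits lower the luminescence signal meaning cytotoxicity.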 The essentials:
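PR-UAS-bla HEK293T cells (3,000/well, 2% charcoal-stripped FBS) given compound plus R5020 agonist, 16 h at 37C. CellTiter-Glo added after bla read, 30 min at room temperature; luminescence loss indicates cytotoxicity.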

In experiment [4] the target is PGR (gene 5241) (UniProt P06401). The experiment is described as follows: TOX21_PR_LUC_Followup_Antagonist: Tox21 HEK293 Progesterone Receptor (PR) Antagonism Luciferase Follow-Up Assay (AID 2283938).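 Also: curve fitted upward as signal gain over DMSO baseline despite antagonist label.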 The gist of the method:
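Cells are grown 5 days in charcoal-stripped-FBS assay medium, plated, left 5 h, then dosed with compound and incubated 16 h. ONE-Glo reagent is added and luminescence read after 30 min.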

Experiment [5] in a line: TOX21_PR_LUC_Followup_Agonist_viability: Viability Assessment in the Tox21 HEK293 Progesterone Receptor (PR) Agonism Luciferase Follow-Up Assay (AID 2283941).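 Also: loss of signal means cytotoxicity so actives lower viability.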 The gist of the method: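 Cells were kept 5 days in charcoal-stripped serum medium before plating HEK293-PR-A-luc at 3,000 cells/well. After 5 h they received DMSO-dissolved compound and incubated 16 h at 37C. Viability was taken from CellTiter-Glo ATP luminescence.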

Experiment [6] in a line: CEETOX_H295R_DOC_noMTC: CeeTox H295R High-throughput Steroidogenesis Assay for DOC, maximum tolerated concentration (MTC) filtered results only (AID 2283918; active = hit-call score of the fitted dose curve at least 0.9, where 1 is the maximum; inactive = score below 0.9). The settings on record: actives raise or lower the signal. The essentials:
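H295R cells prestimulated 48 h with 10 uM forskolin, then exposed 48 h to chemical in 0.1% DMSO. 11-Deoxycorticosterone in medium measured by MTBE extraction and HPLC-MS/MS; bidirectional fit vs DMSO, no MTC filter.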

A short description of experiment [7]: CEETOX_H295R_PROG_noMTC: CeeTox H295R High-throughput Steroidogenesis Assay for Progesterone (PROG), maximum tolerated concentration (MTC) filtered results only (AID 2283920; active = hit-call score of the fitted dose curve at least 0.9, where 1 is the maximum; inactive = score below 0.9). As to conditions: actives raise or lower the signal. The essentials:
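H295R cells, prestimulated 48 h with 10 uM forskolin, exposed 48 h to chemical in 0.1% DMSO. Medium progesterone quantified by MTBE extraction and HPLC-MS/MS; bidirectional fit versus DMSO, concentrations not MTT-filtered.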

Experiment [8] can be described thus: CEETOX_H295R_ESTRADIOL_noMTC: CeeTox H295R High-throughput Steroidogenesis Assay for Estradiol, maximum tolerated concentration (MTC) filtered results only (AID 2283919; active = hit-call score of the fitted dose curve at least 0.9, where 1 is the maximum; inactive = score below 0.9). As to conditions: actives raise or lower the signal. The essentials:
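H295R human adrenal cells pre-stimulated 48 h with 10 uM forskolin, then exposed 48 h to chemical (0.1% DMSO final). Estradiol in medium measured by HPLC-MS/MS after MTBE extraction and dansyl derivatization; bidirectional fit versus DMSO, concentrations not MTT-filtered.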

Experiment [9] can be described thus: CEETOX_H295R_ESTRONE_noMTC: CeeTox H295R High-throughput Steroidogenesis Assay for Estrone, maximum tolerated concentration (MTC) filtered results only (AID 2283921; active = hit-call score of the fitted dose curve at least 0.9, where 1 is the maximum; inactive = score below 0.9). As to conditions: actives raise or lower the signal. The gist of the method: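 H295R cells prestimulated 48 h with 10 uM forskolin, then exposed 48 h to chemical in 0.1% DMSO; medium estrone measured by HPLC-MS/MS after MTBE extraction and dansyl derivatization, fitted bidirectionally versus DMSO without MTT-based MTC filtering.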

Experiment [10] can be described thus: TOX21_PR_LUC_Followup_Antagonist_viability: Viability Assessment in the Tox21 HEK293 Progesterone Receptor (PR) Antagonism Luciferase Follow-Up Assay (AID 2283940). The gist of the method: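 Multiplexed viability counter-screen: after 5 days in charcoal-stripped-FBS medium, HEK293-PR-A-luc cells are plated, pinned with DMSO-dissolved compounds for 16 h at 37C, and ATP content is quantified luminescently via CellTiter-Glo.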

Each structure is given as a SMILES string. Records with an inconclusive call do not appear. Activity calls are given as the source filed them. The calls were made as follows, unless noted: active = hit-call score of the fitted dose curve at least 0.9, where 1 is the maximum; inconclusive = response in the unintended direction; inactive = score below 0.9.

In the case of `ClC1C(Cl)C(Cl)C(Cl)C(Cl)C1Cl` (stereo not drawn), the outcome in [1], in [2], in experiment [3], in experiment [4] and in [5] was inactive.

With `CCS(=O)(=O)c1cccnc1S(=O)(=O)NC(=O)Nc1nc(OC)cc(OC)n1`, the AC50 in experiment [6] is 7.07 µM (active); in experiment [7], 16.7 µM (active).

In the case of `O=C(Nc1ccccc1)Nc1cnns1`, the AC50 in experiment [6] was 25.4 µM (active); in experiment [7], 34.7 µM (active). Moreover, the compound was classed as inactive in experiment [8] and in experiment [9].

Turning to `CCCN(CCOc1c(Cl)cc(Cl)cc1Cl)C(=O)n1ccnc1`, the AC50 is 32.3 µM (active) in experiment [1] and 57.9 µM (active) in experiment [4]. The compound was called inactive in [2], in experiment [3], in [10] and in [5].

In the case of `COP(=S)(OC)Oc1ccc([N+](=O)[O-])cc1`, the AC50 in experiment [1] was 38.4 µM (active); in experiment [4], 33.5 µM (active). In addition, the result in [2], in experiment [3], in [10] and in experiment [5] was inactive.

The values above are taken from PubChem BioAssay (EPA / NIEHS).
